Screens as filed in PubChem BioAssay.
The list is not random: actives were taken first. Their share in the collection is about 9%.
HPGD inh = blocks human HPGD enzyme activity | Potency, µM, hits mostly inhibitors | purified HPGD, NADH fluorescence kinetic, PGE2 substrate | 150,000 compounds, 4.3% hits; active = well fitted inhibition curve with a large enough effect, not every such curve was filed as active; inconclusive = small, poorly fitted or top-dose-only effect, or another doubt; inactive = no such curve, though single readings can be large or run the other way
Target sequence (P15428 whole entry, looked up): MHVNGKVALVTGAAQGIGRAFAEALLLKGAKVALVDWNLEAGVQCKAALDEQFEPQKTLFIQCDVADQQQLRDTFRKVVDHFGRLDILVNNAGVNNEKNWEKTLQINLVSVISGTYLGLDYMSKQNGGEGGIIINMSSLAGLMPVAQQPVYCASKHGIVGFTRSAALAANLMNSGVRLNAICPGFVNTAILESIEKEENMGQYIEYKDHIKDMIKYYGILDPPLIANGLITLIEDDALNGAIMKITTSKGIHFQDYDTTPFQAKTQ
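NADH formation kinetics: reaction with 30 uM PGE2 and 1 mM NAD+ (final), 20 nM enzyme, Tris-HCl pH 8 with Tween 20, after 15 min compound preincubation at room temperature. Fluorescence change, last versus first of five reads.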
HTT aggregate = mutant huntingtin aggregation inhibition | PC12 HttQ103-GFP aggregates, Acumen cytometry, 40 h | Potency, µM (series often up to 46.1 µM), hits mostly inhibitors | 220,000 compounds, 1.1% hits | AID 1688; also: nearly all actives have a fitted effect of over 60% in size
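Huntingtin Q103 exon 1–GFP aggregates in induced PC12 cells (100 nM tebufenozide) were quantified by cytometry from lysates, with compounds dosed in titration.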
LMNA splice mod = LMNA splicing modulation. AID 1487. HeLa LMNA splicing GFP/RFP minigene ratio, 48 h. Potency, µM (titrated, usually from 46.1 µM), usual class: inhibitors. 200,000 compounds, 0.01% hits; active = well fitted inhibition curve with a large enough effect in the signal ratio, with a control signal flat, not every such curve was filed as active; inconclusive = small, poorly fitted or top-dose-only effect, or effect the other way, or a change in a side signal; the % refers to the signal ratio
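S3 HeLa cells stably expressing lamin A-EGFP splicing minigene plus DsRed2, 600 cells/well, 48 h compound exposure at 37C. Laser-scanning cytometry; analysed as GFP (500-530 nm)/RFP (575-640 nm) total intensity ratio; 0.5% DMSO vehicle.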
ALDH1A1 block = inhibitors of human aldehyde dehydrogenase 1A1 | P00352 | AID 1030 | Purified ALDH1A1, NADH fluorescence, propionaldehyde substrate | Potency, µM (titrated, usually from 75.3 µM), actives largely listed as inhibitors | 220,000 compounds, 7.3% hits; active = well fitted inhibition curve with a large enough effect, not every such curve was filed as active; inconclusive = small, poorly fitted or top-dose-only effect, or another doubt; inactive = no such curve, though single readings can be large or run the other way
HTT ATP protect = Huntington cell model cytoprotection by ATP luminescence | PC12 HTT-Q103 induced, cytoprotection, ATP luminescence, 40 h | Potency, µM (series often up to 56.4 µM), most hits filed as activators | 230,000 compounds, 0.14% hits | AID 1471; also: nearly all actives have a fitted effect of over 45% in size
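Compounds added alongside 100 nM tebufenozide, which induces toxic Q103 huntingtin exon 1-GFP in stable PC12 cells; surviving cells quantified by luminescent ATP measurement. Medium: phenol red-free DMEM, 5% equine and 5% calf serum.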
Luc counter = blocks Kinase-Glo luciferase, a counter-screen artifact; Q27757; Kinase-Glo luciferase, ATP luminescence, 8 min; 200,000 compounds, 0.28% hits; Potency, µM (highest dose often 38.3 µM), hits mostly inhibitors; AID 1379; also: nearly all actives have a fitted effect of over 60% in size
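Light output from Kinase-Glo luciferase with luciferin and 10 uM ATP in 50 mM imidazole pH 7.2, KCl, MgCl2, Tween 20, BSA; compound pin-delivered, 8-min ambient incubation, then luminescence read.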
Hits are given with their value; . = inactive; ? = inconclusive; / = no result shown; [ ] = another dose, or the depositor's remark. Unless noted, calls follow the shape of the dose curve; as a rule, active = well fitted curve in the direction sought with a large enough effect; inconclusive = small, poorly fitted or top-dose-only effect, or another doubt; inactive = no such curve, though single readings can be large; an effect the other way counts as inactive or inconclusive.

SMILES | HPGD inh | HTT aggregate | LMNA splice mod | ALDH1A1 block | HTT ATP protect | Luc counter
O=C(CSC1=NCCS1)Nc1ccc(S(=O)(=O)N2CCCCCC2)cc1 | ? | . | ? | ? | . | .
COC(=O)C1=C2SC(C)C(=O)N2C(N)=C(C#N)C1c1ccc(OC)c(OC)c1 (centres undefined) | ? | . | ? | 12.6µM | . | .
CCCCOC(=O)n1c(=S)oc2cc(Cl)ccc21 | . | . | .[0.0737 µM] | ? | . | .
Cc1cc(OCc2cc3c(cc2Cl)OCO3)c2c(C)cc(=O)oc2c1 | / | . | . | 0.18µM | .[10 µM] | /
Cc1cc(SCC(=O)c2cc3ccccc3o2)nc2ccccc12 | 35µM | . | . | 28µM | . | .
COc1ccc(N(C)C(=S)Nc2ccc3nc(C)c(C)nc3c2)cc1 | . | . | . | 10µM | .[10 µM] | .
N/C(=N\OC(=O)CCCOc1ccccc1)c1ccccc1 | . | . | . | . | ? | .
CN(Cc1nc(-c2ccccn2)no1)S(=O)(=O)c1ccc(Br)cc1 | 22µM | ? | . | ? | .[0.074 µM] | .
CSCCC(NC(=O)OC(C)(C)C)C(=O)Oc1ccc2c(=O)c(-c3ccc4c(c3)OCCO4)coc2c1 (centres undefined) | . | . | ? | 25µM | . | .
CCOc1ccc(/C=C2\NC(=S)NC2=O)cc1 | / | .[9.22 µM] | / | / | .[10 µM] | /
CN(Cc1nc(-c2cccnc2)no1)S(=O)(=O)c1ccc2ccccc2c1 | . | . | ? | . | . | .
Cc1cc(NC(NC(=O)c2ccco2)(C(F)(F)F)C(F)(F)F)no1 | . | . | . | . | . | .
CCCCNc1cc(C)nc(NCc2ccccc2)n1 | . | 10µM | ? | ? | . | .
Cc1cccc2cc(CN(Cc3ccccc3)C(=O)c3cccc(F)c3)c(Cl)nc12 | . | . | . | 8.91µM | . | .
CCOc1cc(C2C(C#N)=C(N)SC(N)=C2C#N)ccc1OCCN1CCOCC1 | 22.4µM | ? | . | 7.94µM | .[0.074 µM] | .
O=C(CNC1CCCCC1)N1CCc2ccccc2C1 | . | . | . | 11.2µM | . | .
O=C(COC(=O)c1cnccn1)c1ccc2c(c1)CCCC2 | . | . | . | 28µM | .[10 µM] | .
O=C(CCCOc1ccc(Cl)cc1)N1CCCCCC1 | 2.24µM | ? | . | 7.94µM | . | .
C[C@H](NC(=O)c1nc[nH]c1C(=O)N[C@H](C)c1ccccc1)C(=O)OC(C)(C)C | / | .[9.22 µM] | / | . | .[10 µM] | /
CCn1nc(C(=O)Nc2nc3ccccc3[nH]2)c2ccccc2c1=O | . | . | ? | . | .[10 µM] | .
COc1ccc(-c2nc(NC(C)=O)sc2-c2ccc(OC)cc2)cc1 | / | . | ? | 3.16µM | ? | .
CCCNC(=O)CCNC(=O)c1ccc(C(C)(C)C)cc1 | . | . | . | . | .[0.074 µM] | .
Cc1cc(C(=O)COC(=O)CN(C)S(=O)(=O)c2ccc(Cl)cc2)c(C)n1CC1CCCO1 (centres undefined) | . | . | . | ? | . | .
Cc1cc(-c2ccccc2)n(-c2ccc(C(N)=O)cc2)n1 | 32µM | . | . | ? | .[10 µM] | .
Cc1ccc2c(CN3CCN(Cc4ccc5c(c4)OCO5)CC3)cc(=O)oc2c1C | . | . | . | 25.1µM | . | .
SMILES | HPGD inh | HTT aggregate | LMNA splice mod | ALDH1A1 block | HTT ATP protect | Luc counter
Cc1cc(NC(=O)c2cccnc2)ccc1NC(=O)c1ccco1 | . | . | . | . | . | .
CC(C)(C)Cc1nnc(NC(=O)Cc2ccc([N+](=O)[O-])cc2)s1 | 14µM | . | . | 11µM | .[10 µM] | .
CC1CCCN(C(=O)CSc2nnc(-c3cccnc3)n2C2CCCCC2)C1 (centres undefined) | ? | . | . | . | .[10 µM] | .
O=C(Cn1nnc(-c2ccc(Cl)cc2)n1)NC1CC2CCC1C2 (centres undefined) | . | . | ? | . | . | .
Cc1ccc(CC(=O)NCc2ccc3c(c2)OCO3)cc1 | . | . | . | . | . | .
Cc1nnc(SCC(=O)NCc2ccco2)n1-c1ccc(F)cc1 | . | . | . | 25.1µM | .[10 µM] | .
